Cruzain inh Det: inhibitors of Trypanosoma cruzi cruzain with detergent; AID 1478; actives 0.43% (n = 200,000); purified cruzain, Z-FR-AMC fluorescence, 0.01% Triton; P25779; Potency, µM, for the others: max response, negative = inhibition, usual class: inhibitors;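 note: plate controls were neutral wells for no effect and buffer without enzyme for full effect; nearly all actives have a fitted effect of over 40% in size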
Target sequence (P25779 123-467 limits assumed): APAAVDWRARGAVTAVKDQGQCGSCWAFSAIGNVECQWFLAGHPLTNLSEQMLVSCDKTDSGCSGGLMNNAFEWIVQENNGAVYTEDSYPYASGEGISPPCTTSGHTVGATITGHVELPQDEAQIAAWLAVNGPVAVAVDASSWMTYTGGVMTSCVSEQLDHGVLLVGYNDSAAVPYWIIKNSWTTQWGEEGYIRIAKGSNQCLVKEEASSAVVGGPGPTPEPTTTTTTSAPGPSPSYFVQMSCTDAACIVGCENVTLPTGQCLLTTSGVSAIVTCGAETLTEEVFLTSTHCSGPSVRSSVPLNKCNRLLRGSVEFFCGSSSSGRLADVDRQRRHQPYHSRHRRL
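Z-FR-AMC hydrolysis (2 uM substrate) by cruzain (1.5 nM) monitored kinetically at ex 360/em 450 nm after 15 min room-temperature compound exposure; 0.01% Triton X-100, pH 5.5, 5 mM DTT.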
Cruzain inh noDet: blocks cruzain activity in detergent-free assay. actives 2.3% (n = 200,000). P25779. Potency, µM, inactives show max response, negative = inhibition, usual class: inhibitors. AID 1476. purified cruzain, Z-FR-AMC fluorescence, no detergent;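 note: plate controls were enzyme without inhibitor for no effect and buffer without enzyme for full effect; nearly all actives have a fitted effect of over 40% in size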
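Purified cruzain at 1.5 nM, pre-incubated 15 min with compound at room temperature in 100 mM sodium acetate pH 5.5, 5 mM DTT, 0.00005% Triton X-100. Reaction started with 2 uM Z-FR-AMC; AMC fluorescence increase over 60 s gives rate.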
Starred values were filed as active, the others as inactive; ? = inconclusive. In the library only some 2.6% were active in any assay of this set; here they are far more common. Calls come from the whole dose curve; as a rule, active = well fitted curve in the direction sought with a large enough effect; inconclusive = small, poorly fitted or top-dose-only effect, or another doubt; inactive = no such curve, though single readings can be large; an effect the other way counts as inactive or inconclusive. Potency is the fitted concentration of half-maximal effect.

SMILES	Cruzain inh Det	Cruzain inh noDet
CC(=O)c1ccc2c(c1)C1C(Cl)C(Sc3ccccc3[N+](=O)[O-])CC1C(c1ccccc1)N2 (configuration not stated)	-6%	4µM*
Cc1sc2ncnc(SCC(=O)c3ccc(Cl)s3)c2c1C	-2%	10µM*
Cc1ccc2scc(N3CCN(c4ccccc4)CC3)c(=O)c2c1	-6%	2%
Cc1ccc(S(=O)(=O)N2CCC(N3CCN(Cc4ccccc4)C(=O)C3=O)CC2)cc1C	4%	-3%
O=c1oc2ccccc2cc1-c1csc(NN=C2CCCC2)n1	-10%	-12%
COC(=O)COc1ccc2oc(-c3ccc(OC)cc3)cc(=O)c2c1	-1%	-8%
CCOC(=O)c1oc2ccccc2c1NC(=O)COc1cccc(OC)c1	6%	0%
CC1CCc2nn(CC(=O)Nc3cccc(C(F)(F)F)c3)c(=O)cc2C1 (configuration not stated)	0%	0%
CCOc1ccc(C(=O)c2cn(CC(=O)Nc3ccc(F)cc3)c3cc4c(cc3c2=O)OCO4)cc1	4%	13%
c1cc2c3c(cccc3c1)NC1(CCCCC1)N2	0%	7.9µM*
CCOCCCNC(=O)CN1C(=O)CCn2nc(-c3cccn3C)cc21	1%	7%
CCOc1cccc(CC(=O)Nc2ccc3nc(N4CCCCC4)cc(C)c3c2)c1OCC	2%	-4%
Cc1cccc(-n2ncc3c(Nc4ccc(C)c(Cl)c4)ncnc32)c1	3%	14%
COc1ccc(C(=O)N2CCC3(CC2)CN(Cc2ccc(C#N)cc2)C3)cc1	9%	-6%
Fc1ccccc1-c1nc(-c2ccccc2)no1	-5%	11%
O=C(CSc1nc2ccccc2[nH]1)c1ccc2c(c1)OCO2	-1%	2.5µM*
COC(=O)c1ccccc1NC(=O)CSc1nc2ccsc2c(=O)n1CCC(C)C	4%	-3%
Cc1cc2oc(C(=O)Nc3ccc(S(=O)(=O)N(C)c4ccccc4)cc3)cc(=O)c2cc1C	0%	1%
CCOC(=O)c1c(C)n(Cc2ccco2)c2c1cc(O)c1ccccc12	-2%	25µM*
Cn1c(N)c(C(=O)COC(=O)c2cc(-c3ccccc3)nc3ccccc23)c(=O)n(C)c1=O	0%	?
COc1ccc(S(=O)(=O)N2CCN(c3ccc(Cl)c(Cl)c3)CC2)c2ccccc12	-1%	7.9µM*
O=C(c1cccc(F)c1)N1CCC2(CC1)CCN(c1cccc(-c3ccccc3)c1)CC2	-1%	?
O=C(O)[C@@H](O)[C@@H](O)C1[O][Sb][O][C@@H]1CO (some centres not stated)	4%	5%
COc1ccc(NC(=O)[C@@H](c2ccccc2)N2Cc3ccccc3C2=O)cc1OC	-4%	?
COc1ccc(CNC(=O)c2cccs2)cc1	1%	4%
SMILES	Cruzain inh Det	Cruzain inh noDet
CCOC(=O)c1noc2ncn(CC(=O)Nc3cccc(Cl)c3)c(=O)c12	-3%	1%
Cn1ccnc1SCC(=O)c1cc2ccccc2o1	-13%	25µM*
O=C(Nc1ccc(Cl)cc1)Nc1ccc2c(c1)N1CCN=C1S2	?	32µM*
Cc1ccc(C(=O)Oc2coc(CSc3nnc(NC(=O)c4cccs4)s3)cc2=O)cc1	-1%	25µM*
COc1ccc(-c2cc(C(F)(F)F)nc(N3CCCCCC3)n2)cc1	-1%	6%
COc1ccc(Nc2ncnc3sc(-c4ccccc4)cc23)cc1	-5%	32µM*
CCOC(=O)/C=C/C(=O)OCC(=O)Nc1ccc(OC)c(Cl)c1	13µM*	16µM*
Nc1nc2c(ncn2C2OC(COC(=O)c3ccccc3)C(OC(=O)c3ccccc3)C2OC(=O)c2ccccc2)c(=O)[nH]1 (configuration not stated)	-1%	7.9µM*
Cc1ccc(NS(=O)(=O)c2c(C)nc3sccn3c2=O)c(Cl)c1	-10%	-4%
Cc1nnc(N/N=C\c2ccc(-c3ccccc3[N+](=O)[O-])o2)n1N	14µM*	13µM*
Cc1ccc(Cn2ccc(NC(=O)c3cc(-c4ccccc4)on3)n2)cc1	-4%	3%
CC(C)c1ccccc1S(=O)c1ccccc1C(C)(C)O (configuration not stated)	5%	-1%
COc1ccc2nc(NC(=O)c3cc(=O)c4cc(C)cc(C)c4o3)sc2c1	-4%	-5%
Cn1c(=O)c2c(-c3ccccc3Cl)n(-c3cc(Cl)ccc3O)cc2n(C)c1=O	0%	3%
COc1ccc(Br)c(/C=N/NC(=O)COc2ccc(-c3ccccc3)cc2)c1	-2%	20µM*
COc1ccc(Cl)cc1-c1nc(-c2ccc(Br)o2)no1	10%	7.9µM*
CCOC(=O)c1c(C)n(Cc2ccco2)c2ccc(OC)cc12	-18%	9%
COP(=O)(OC)c1nc(-c2cccc3ccccc23)oc1N1CCOCC1	-17%	15%
O=C(O)/C=C\c1ccc[c]([Sb])c1	-4%	14%
CCOc1ccc2c(c1)nc(SCC(=O)c1ccc(Br)s1)n2C	4%	25µM*
CCC(=O)N1CCN(c2nc3ccccc3s2)CC1	-3%	-2%
NC(=O)CSc1ncc2c(n1)-c1ccccc1N(Cc1ccc(F)cc1)S2(=O)=O	1%	2%
c1ccc2c(c1)CCN2CCN1CCc2ccccc21	6%	10µM*
CC(=O)c1ccc2c(c1)C1C(Cl)C(Sc3ccccc3[N+](=O)[O-])CC1C(c1ccccc1[N+](=O)[O-])N2 (configuration not stated)	-11%	3.2µM*
Cc1ccccc1Cn1cc(S(=O)(=O)CC(=O)Nc2nccs2)c2ccccc21	-7%	16µM*
SMILES	Cruzain inh Det	Cruzain inh noDet
COc1ccccc1CNc1nc(-c2ccc3c(c2)OCO3)nc2ccccc12	-3%	?
O=C(CCN1CCCC1Cc1ccccc1)c1ccc2c(c1)OCCO2 (configuration not stated)	25µM*	20µM*
CCOC(=O)Cn1c(=O)n(-c2ccc(Cl)cc2)c2nc(-c3ccc(Cl)cc3)nc(C(N)=O)c21	0%	-3%
CCOC(=O)N1CCN(C(=O)c2ccc3c(=O)n(CCC4=CCCCC4)c(=S)[nH]c3c2)CC1	-7%	?
O=C(Nc1ccccc1)N(Cc1cccc(Cl)c1)c1ccccn1	-5%	6%
COCCN(CCOC)S(=O)(=O)c1ccc(C(=O)Nc2nc(C)c(C(C)=O)s2)cc1	-9%	21%
COc1cccc(-n2c(SCC(=O)NCc3cccs3)nc3ccccc3c2=O)c1	-3%	-14%
CC1CCc2c(sc(NC(=O)C3c4ccccc4Oc4ccccc43)c2C#N)C1 (configuration not stated)	-4%	-24%
CCCCCCc1cc2cc(S(=O)(=O)c3ccc(C)cc3)c(=O)oc2cc1O	-12%	-21%
CC(C)CCNC(=O)N1CCN(S(=O)(=O)c2ccc3c(ccn3C)c2)CC1	-4%	3%
CCC1(C)Cc2ccccc2-c2c1c(=O)n(Cc1ccccc1)c1nnnn21 (configuration not stated)	5%	?
